This is a sample that favours compounds with a hit; in the whole collection about 3.2% have one here.
14-3-3 Bad PPI = disrupts binding of bovine 14-3-3 zeta to phospho-Bad peptide; P63103; TR-FRET 14-3-3zeta/Dy647-pBad peptide displacement, 1 h; inhibition, % at 21.7 µM; 220,000 tested, 0.71% active; AID 781;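 active = inhibition above about 70%, limit read from the data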;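 note: 0% = full 14-3-3 plus peptide FRET controls and 100% = background without 14-3-3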
Mcl1-Noxa inh = Mcl-1/Noxa interaction inhibition. Q07820. AID 1022. TR-FRET Mcl-1/Noxa peptide binding, 2 h. inhibition, % at 21.7 µM. 220,000 tested, 1.5% active;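 active = compounds that cut the protein-peptide binding signal by more than 50% relative to plate controls in a single-dose test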;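 note: His-tagged Mcl-1 with rhodamine Noxa BH3 peptide and terbium anti-His antibody; 0% = Mcl-1 plus Noxa peptide wells and 100% = peptide-only wells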
Mcl1 Bid PPI = disrupts binding of human Mcl-1 to Bid peptide; 220,000 tested, 0.97% active; Q07820; TR-FRET Mcl-1/Bid-Dy647 peptide binding, 1536-well; inhibition, % at 21.7 µM;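 active = compounds that cut the binding signal by more than half at the single screening dose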;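 note: His-tagged Mcl-1 with europium anti-His antibody binding Bid BH3 peptide; 0% = Mcl-1 plus peptide wells and 100% = peptide-only wells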
p47phox inh = inhibitors of human p47phox binding; 220,000 tested, 0.53% active; P14598; inhibition, % at 24.7 µM; p47phox/p22phox peptide binding, fluorescence polarization, 2 h;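 active = inhibition above about 30%, limit read from the data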;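 note: 0% = p47phox with labelled peptide and 100% = labelled peptide alone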
Target sequence (P14598 whole entry, looked up): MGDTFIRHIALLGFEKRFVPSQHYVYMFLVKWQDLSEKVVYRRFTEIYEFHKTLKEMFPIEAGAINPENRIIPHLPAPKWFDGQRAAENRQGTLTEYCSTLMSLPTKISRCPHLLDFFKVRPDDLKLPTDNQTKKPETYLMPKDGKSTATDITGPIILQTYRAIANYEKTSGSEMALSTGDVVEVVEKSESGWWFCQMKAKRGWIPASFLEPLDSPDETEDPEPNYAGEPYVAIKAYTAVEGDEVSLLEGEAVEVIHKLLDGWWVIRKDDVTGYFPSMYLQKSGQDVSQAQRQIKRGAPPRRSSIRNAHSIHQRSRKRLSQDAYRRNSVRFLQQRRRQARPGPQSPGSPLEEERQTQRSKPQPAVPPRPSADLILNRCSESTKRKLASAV
Bim-Mcl-1 = disrupts Bim peptide binding to human Mcl-1 | Q07820 | Bead-based flow cytometry, Bim peptide-Mcl-1 binding | inhibition, % at 10 µM | 190,000 tested, 0.1% active; in the data active = inhibition above about 40%;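 note: 0% = no compound tracer wells and 100% = peptide blocker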
* = called active by the depositor; · = no result shown.

SMILES	14-3-3 Bad PPI	Mcl1-Noxa inh	Mcl1 Bid PPI	p47phox inh	Bim-Mcl-1
CC1=CC(C2CC(=O)N(c3ccc(C)cc3)C2=O)CC2C(=O)N(c3ccc(C)cc3)C(=O)C12 (centres undefined)	-5	6	-14	2	2
CC(C)c1ccc(OCc2ccc(C(=O)O)o2)cc1	3	69*	-3	-12	·
COc1cc2[nH]c(=S)nc(Nc3ccc(NC(C)=O)cc3)c2cc1OC	-10	78*	-79	-11	33
COc1ccc(-c2nn(CCC(=O)O)cc2/C=C2\SC(N)=NC2=O)cc1OC	11	90*	27	-42	-17
O=C(CCl)Nc1nc(-c2ccco2)c(-c2ccco2)s1	17	53*	-11	-26	5
Brc1ccc(-n2cc(-c3ccccc3)c3c(NN4CCOCC4)ncnc32)cc1	-3	4	4	-9	-3
CC(NC(=O)C1CCC(CNc2c(N3CCCCC3)c(=O)c2=O)CC1)c1ccccc1 (centres undefined)	-4	-4	-53	4	·
Cc1ccc(CNC(=O)c2ccc(CN3CCOCC3)cc2)cc1	24	23	-25	37*	-3
Cc1nn(CCc2nn[nH]n2)c2nc(-c3ccc(C4CCCCC4)cc3)cc(C(F)(F)F)c12	-14	-45	59*	-25	0
Cn1cc([N+](=O)[O-])c(C(=O)Nc2cc(Oc3cccnc3)cc([N+](=O)[O-])c2)n1	74*	29	15	-15	1
COCC(C)NC(=O)c1noc2c1CCc1cc(OC)ccc1-2 (centres undefined)	-6	1	-8	3	0
CCOC(=O)N1CCN(C(=O)c2ccc3c(=O)n(Cc4ccc(OC)cc4)c(=S)[nH]c3c2)CC1	-8	18	-35	-5	9
COc1cc(/C=c2\sc3n(c2=O)CCCN=3)ccc1O	69	8	-17	-3	0
Cc1cc(/C=C2\SC(=S)NC2=O)c(C)n1-c1cccc(O)c1	-2	53*	-41	-76	·
Oc1ccc(Nc2nc(NCC3CCCO3)c3ccccc3n2)cc1 (centres undefined)	13	55*	-32	-9	0
Cc1ccc(-n2c(O)c(/C=N/Nc3ccc(S(=O)(=O)N4CCOCC4)cc3[N+](=O)[O-])c3ccccc3c2=O)c(C)c1	3	78*	-7	6	4
Fc1ccccc1NC(=S)N1CCN(Cc2ccc3c(c2)OCO3)CC1	-8	4	92*	-4	0
On1nnc2c3ccccc3c3ccccc3c21	22	33	-10	-5	0
CCN(CC)c1ccc(Nc2nc(N3CCOCC3)c3ccccc3n2)cc1	56	54*	22	-6	3
O=C(N/N=C/c1ccc(F)cc1)c1cc(-c2ccco2)nc2ccccc12	43	104*	98*	-12	-1
C#CCOCCOCCOCCNc1nc(N2CCN(C(=O)Cn3cc(CCCN=C(N)N)nn3)CC2)nc(N2CCN(C(=O)[C@H](C(C)C)n3cc(CCO)nn3)CC2)n1	62	35	31	-1	-2
O=C(CN1C(=O)/C(=C/c2cccc(Br)c2)SC1=S)N1CCCC1	-15	24	-18	-9	-3
S=c1[nH]nc(-c2cc(-c3ccccc3)n[nH]2)n1/N=C/c1ccccc1	-6	-13	-103	-15	·
C/C(=N\NC(=O)c1ccc(O)cc1)c1ccc2c(c1)Nc1ccccc1S2	-5	50	-21	-35	-3
CCN=C1SC(C(=O)Nc2ccc(OC)cc2)CC(=O)N1CC (centres undefined)	-9	64*	-19	-9	0
SMILES	14-3-3 Bad PPI	Mcl1-Noxa inh	Mcl1 Bid PPI	p47phox inh	Bim-Mcl-1
Cc1ccnc(N/C=C(\C#N)c2nc(-c3cccc(Br)c3)cs2)c1	65	61*	73*	-7	0
O=[N+]([O-])c1cc(CN2CCCC2)c2cccnc2c1O	-13	75*	10	11	-3
COc1ccc(Br)c2oc(S)cc(=O)c12	50	64*	-7	-6	-6
N=C1/C(=C\c2ccc(-c3cccc(C(=O)O)c3)o2)C(=O)N=C2SC=C(c3ccccc3)N12	94*	93*	98*	-38	·
CCN1C(=O)C(c2ccc(O)cc2)(c2ccc(O)cc2)c2ccccc21	94*	30	-11	-16	-3
COc1cc(/C=N/NC(=O)C2COc3ccccc3O2)ccc1O (centres undefined)	-15	4	-36	-6	·
Cc1ccc(N=Nc2c(C)[nH]n(C(N)=S)c2=O)cc1	-14	4	-49	-9	0
Cc1cc(=O)[nH]c(SCC(=O)Nc2ccc(C(=O)O)cc2)n1	-9	17	5	3	0
CC1CCN(CCCCOc2ccccc2-c2ccccc2)CC1	-7	27	9	1	-4
CCc1ccc(NC(=O)NCC2CCN(c3ccc(OC)cc3)C2)cc1 (centres undefined)	0	73*	-129	-13	·
O=S(=O)(c1cnc(Cl)c(Cl)c1)N1CCN(c2ncccn2)CC1	1	4	-15	-7	·
O=C(CSc1cccc[n+]1[O-])Nc1ccc(N2CCOCC2)cc1	12	39	13	3	-4
CCc1cccc(CC)c1NC(=S)Nc1ccccc1	-3	6	-32	-5	-2
COc1cc2[nH]c(=S)nc(NCCc3ccc(S(N)(=O)=O)cc3)c2cc1OC	-10	59*	-55	-14	38
C[C@@H](C(=O)NCCc1c[nH]c2ccccc12)[C@@H]1C[C@@]1(C)[C@@H](NC(=O)OCc1ccccc1)c1ccccc1	-6	-5	-17	-13	86*
Cc1nc2ccc(-c3nc4ccc(N)cc4[nH]3)cc2[nH]1	34	46	-66	-204	1
COc1ccc(NC(=O)c2ccc3ccccc3n2)cc1S(=O)(=O)N1CCCCC1	-6	1	-12	-45	-2
O=C(O)CCc1nn2c3ccccc3n(CC(=O)c3ccccc3)c2nc1=O	-2	28	74*	-1	3
COc1cc(/C=N/Nc2nc3ccccc3s2)cc([N+](=O)[O-])c1O	0	32	13	-4	·
O=C(CCCN1Cc2ccccc2C1)c1ccc(F)cc1	26	8	-38	-9	0
CC(C)(C)C(=O)NC1CCN(C(=O)N2CCCC2)CC1	-2	22	-7	2	-6
CN(C)c1ccc(/C=c2\sc3nc(-c4ccccc4)nn3c2=O)cc1	8	79*	73*	42*	-4
Cc1nnc(SC(C)C#N)n1-c1ccccc1 (centres undefined)	-10	-2	-13	-6	0
CCOc1ccccc1NC(=O)c1c(Br)cnn1C	5	1	9	38*	-3
CC(C)c1ccc(O)c(N)c1	-29	13	-44	-11	-1
O=C(Nc1ccc2c(c1)nc1n2CCN(C2CCCCC2)C1)c1ccco1	24	84*	-55	-5	·
COc1ccccc1N1CCN(C(=O)c2coc(=O)c(Br)c2)CC1	-2	3	-22	-6	·
O=C1CC(Nc2ccc(N3CCOCC3)cc2)C(=O)N1c1cccc(C(F)(F)F)c1 (centres undefined)	-2	47	53*	-11	-4
O=C1NN(c2cccc(Br)c2)C(=O)/C1=C/c1ccc(-c2cc([N+](=O)[O-])ccc2O)o1	80*	101*	98*	-2	·
